Screens (PubChem)
Hits are enriched below; roughly 3.5% of the tested compounds scored in any of these assays.
Kir21 block: Kir2.1 (mouse) channel inhibition; HEK293-Kir2.1, FluxOR thallium flux fluorescence; stronger effect = lower value; B-score at 10 µM; 310,000 tested, 0.85% active;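 active means fluorescence ratio B-score at or below minus 3 SD of library scores, with starting-brightness B-score within 2 SD, cut at about -4.2 in these data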;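 further: channel flux triggered by added potassium and thallium sulfate stimulus; B-score of peak minus minimum fluorescence over baseline after thallium stimulus; more negative B-score means stronger Kir2.1 block with less thallium influx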
KCNK3 block: human KCNK3 channel inhibition, primary screen | B-score at 10 µM | AID 602410 | CHO-KCNK3 thallium flux, FluxOR fluorescence; stronger effect = lower value | O14649 | 340,000 tested, 0.84% active;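 active means B-score under library mean minus 4 SD, starting fluorescence ratio at most library mean plus 5 SD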;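 further: more negative B-score means stronger inhibition of thallium flux through KCNK3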
Target sequence (O14649 whole entry, looked up): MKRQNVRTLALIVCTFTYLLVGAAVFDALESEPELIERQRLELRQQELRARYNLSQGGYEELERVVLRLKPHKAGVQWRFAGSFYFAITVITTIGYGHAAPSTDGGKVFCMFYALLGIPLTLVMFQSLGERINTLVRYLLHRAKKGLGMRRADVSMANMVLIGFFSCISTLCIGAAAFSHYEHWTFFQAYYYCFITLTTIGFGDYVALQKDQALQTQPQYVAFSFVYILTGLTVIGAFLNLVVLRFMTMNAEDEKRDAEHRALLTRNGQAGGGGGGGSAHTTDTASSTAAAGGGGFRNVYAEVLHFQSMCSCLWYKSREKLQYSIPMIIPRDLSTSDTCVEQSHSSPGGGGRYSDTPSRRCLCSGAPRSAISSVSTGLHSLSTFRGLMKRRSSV
KCNK9 inh: inhibitors of human KCNK9 two-pore domain potassium channel. B-score at 10 µM. HEK293 KCNK9, FluxOR thallium flux fluorescence; stronger effect = lower value. Q9NPC2. 310,000 tested, 1.2% active;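 active means ratio B-score over 3 SD below the library mean, with starting fluorescence within 5 SD of its mean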;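 further: negative B-score means less thallium flux so channel inhibition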
TMEM16A inh: blocks the mouse calcium-activated chloride channel TMEM16A; Q8BHY3; HEK293 TMEM16A/YFP iodide influx fluorescence, ionomycin; normalized B-score (activity score, 25-100; higher = stronger inhibition) at 10 µM; 310,000 tested, 1.2% active; AID 588511;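 active means ratio plate-corrected score three or more library SD toward inhibition, starting fluorescence score within five deviations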;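 further: score derived from kinetic fluorescence span divided by baseline fluorescence per well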
TMEM16A act: activates or potentiates the mouse TMEM16A chloride channel | Q8BHY3 | HEK293 TMEM16A/YFP-H148Q/I152L, iodide quench fluorescence; stronger effect = lower value | B-score at 10 µM | 340,000 tested, 0.3% active;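 active means fluorescence-ratio B-score plate-corrected deviation score at least 3 library SD below zero, with starting fluorescence score within 5 deviations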;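 further: channel opened by trigger with iodide after compound preincubation; score built on the fluorescence ratio of max minus min over baseline; more negative score means more quench and so TMEM16A activation or potentiation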
KCNK9 inh conf: human KCNK9 inhibitor confirmation. AID 492992. inhibition, % at 10 µM. HEK293 KCNK9 cells, FluxOR thallium flux fluorescence. 4,900 tested, 43% active. shares compounds with KCNK9 inh;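 active means thallium signal inhibited by more than 5 SD of the compound-free buffer control wells, on both duplicate plates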;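 further: 0% = assay buffer control wells without compound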
Kir2-1 spec: selectivity of KCNK9 modulators against mouse Kir2.1 | shares compounds with KCNK9 inh | Kir2.1 cells, FluxOR thallium flux fluorescence | inhibition, % at 10 µM | 4,900 tested, 4% active | AID 492993;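 active means thallium signal drop more than 5 SD beyond the mean of the no-compound control wells, seen in both duplicate plates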;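 further: signal is fluorescence rise after thallium addition divided by baseline fluorescence; plate controls were assay buffer only for no effect and full block by chlorpromazine control for full effect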
KCNK9 uninduced: second check of KCNK9 modulator effects in non-induced HEK293 cells; inhibition, % at 10 µM; FluxOR thallium flux; 4,900 tested, 40% active; shares compounds with KCNK9 inh;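 active means thallium signal drop beyond 5 SD of the untreated control mean, on both duplicate plates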;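 further: plate controls were buffer only IC0 wells for no effect and SID17386958 at its maximal inhibitory level for full effect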
KCNK3 inh conf: confirmation of human KCNK3 two-pore domain potassium channel inhibitors; shares compounds with KCNK3 block; AID 651638; ratio percent of control, % at 10 µM; 2,400 tested, 99% active; CHO-KCNK3 thallium flux, FluxOR fluorescence; 0% buffer, 100% carvedilol maximal block;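 active means ratio percent of control, averaged over triplicates, above buffer control mean plus 5 SD, cut at about 64% in these data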;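 further: ratio is the fluorescence rise from min to max over baseline after thallium stimulus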
KCNK3 uninduced: KCNK3 inhibitor counter-screen hit in non-induced cells. shares compounds with KCNK3 block. non-induced KCNK3 parental cells, FluxOR thallium flux; stronger effect = lower value. thallium flux ratio (lower = more inhibition) at 10 µM. 2,400 tested, 40% active;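 active means thallium flux ratio, averaged over three wells, more than 5 SD below the buffer control mean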;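 further: host cells are CHO cells without KCNK3 induction; ratio is peak minus trough fluorescence over baseline then normalized to buffer controls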
Active calls of the source: *; i = inactive; . = no result shown.

SMILES	Kir21 block	KCNK3 block	KCNK9 inh	TMEM16A inh	TMEM16A act	KCNK9 inh conf	Kir2-1 spec	KCNK9 uninduced	KCNK3 inh conf	KCNK3 uninduced
COc1ccc(NC(=O)c2ccccn2)cc1	0.21	i	i	i	i	.	.	.	.	.
CCN1CC2=C(OC(N)=C(C#N)C2c2ccccc2)/C(=C\c2ccccc2)C1 (stereo not drawn)	0.01	-8.92*	-8.79*	i	i	29.0%*	i	26.0%*	105.3*	i
CC(=O)Nc1cccc(-c2cc(-c3c(Cl)cccc3Cl)no2)c1	-0.08	-14.8*	-11.2*	i	i	53.5%*	i	39.0%*	109.0*	0.153*
O=C(CCl)Nc1nc(-c2ccco2)c(-c2ccco2)s1	-1.53	i	i	i	i	.	.	.	.	.
COc1cccc(OCCn2cc(C(=O)c3ccco3)c3ccccc32)c1	-0.46	-11.5*	-15.3*	i	i	51.5%*	i	i	118.7*	0.14*
CCOc1cc(CN2CCN(c3cccc(C(F)(F)F)c3)CC2)ccc1OC	2.92	i	i	i	i	i	i	i	.	.
CCOC(=O)c1sc(N/N=C/c2cc(Br)c(O)c(OC)c2)nc1C	-1.22	i	i	i	i	.	.	.	.	.
O=C(Nc1cccc(NC(=O)c2ccco2)c1)c1cccc(Br)c1	0.77	-13.3*	-10.5*	i	i	59.0%*	i	i	100.0*	i
Cc1ccc(C)c(CN2CCCN(Cc3cc(C)ccc3C)S2(=O)=O)c1	0.02	-10.7*	-18.8*	i	i	75.5%*	i	41.0%*	87.0*	i
CSCCC(NS(=O)(=O)c1ccccc1F)C(=O)NCCCn1nc(C)cc1C (stereo not drawn)	-0.15	i	i	i	i	.	.	.	.	.
COC(=O)c1cccc(NC(=S)Nc2ccccc2Cl)c1	-1.3	i	i	i	i	.	.	.	.	.
CSc1ccccc1C(=O)C1CCCN(C(=O)c2ccc(N3CCOCC3)cc2)C1 (stereo not drawn)	0.55	i	i	i	i	.	.	.	.	.
c1ccc(CCCCc2ccccn2)cc1	.	i	.	.	i	.	.	.	.	.
O=C(NCc1ccccc1)C1=C[C@H](C2CCCCC2)C[C@H](OCCCCO)O1	-0.55	i	i	i	i	i	i	i	.	.
O=C(NCCn1cc(SCc2ccc(F)cc2)c2ccccc21)c1c(F)cccc1F	-0.45	-9.87*	-13.9*	i	i	60.0%*	i	31.0%*	94.3*	i
COc1ccccc1C(CCN(Cc1cccs1)C(C)=O)c1ccco1 (stereo not drawn)	-2.28	-13.3*	-9.32*	i	i	40.0%*	i	33.5%*	105.3*	i
COCCC(=O)N1CCC(Oc2ccc(C(=O)NCCSC)cc2)CC1	-0.01	i	i	i	i	.	.	.	.	.
Cc1cc(NC(=O)NC(C(F)(F)F)C(F)(F)F)no1	-0.1	i	i	i	i	.	.	.	.	.
CSc1nc(Cl)c(Cc2ccc(OC(C)C)cc2)c(N(C)C)n1	0.01	-8.75*	-8.39*	i	i	i	i	38.5%*	134.3*	0.133*
COc1ccccc1NC(=S)NC(=O)CCCOc1ccc(Cl)cc1Cl	-0.85	-10.1*	-23.2*	i	i	58.0%*	i	30.5%*	116.7*	i
CC(C)(C)n1nnnc1C(c1cccs1)N1CCCC2(CCCCC2)C1 (stereo not drawn)	2.37	-9.13*	-17.1*	i	i	40.0%*	i	39.5%*	125.3*	0.13*
CCOC(=O)C1CCN(c2nc(-c3ccc(C)cc3)nc3ccccc23)CC1	0.22	-9.21*	-8.16*	i	i	48.5%*	i	30.0%*	108.3*	i
CCC(Oc1ccccc1)C(=O)Nc1ccccc1N1CCCC1 (stereo not drawn)	-5.46*	-12.7*	-11.5*	i	i	59.0%*	45.0%*	74.0%*	111.0*	i
Cc1ccc(N(Cc2ccccc2)C(=O)c2cc(S(=O)(=O)N3CCOCC3)ccc2Cl)cc1	0.23	i	i	i	i	i	i	i	.	.
COc1ccc(OC)c(-c2csc(NC(=O)Cc3ccccc3OC)n2)c1	-0.39	-12.8*	-16*	i	i	i	i	40.0%*	89.3*	i
SMILES	Kir21 block	KCNK3 block	KCNK9 inh	TMEM16A inh	TMEM16A act	KCNK9 inh conf	Kir2-1 spec	KCNK9 uninduced	KCNK3 inh conf	KCNK3 uninduced
O=C(c1ccccc1)c1cccc(NC(=O)c2ccc(Br)o2)c1	0.43	-9.73*	-9.15*	i	i	i	i	i	105.7*	i
Cc1ccccc1CCN1CCCC(CN(C)C(=O)c2ccc3ncccc3c2)C1 (stereo not drawn)	-0.25	i	i	i	i	.	.	.	.	.
CCOc1ccc(C(C)(C)C)cc1S(=O)(=O)n1nc(C)cc1C	0.57	-8.83*	-9.59*	i	i	53.5%*	i	37.5%*	113.3*	i
Cc1cc(C)cc(NC(=O)CN2CCc3cc4c(cc3C2C)OCCCO4)c1 (stereo not drawn)	0.02	i	i	i	i	i	i	i	.	.
Cn1c(N)c(C(=O)COC(=O)c2ccc3c(c2)C(=O)N(c2ccc(Cl)cc2)C3=O)c(=O)n(C)c1=O	-0.46	i	i	i	i	.	.	.	.	.
CCc1ccc(NC(=O)CN(N=Nc2nonc2C)c2nonc2C)cc1	0.58	-11.4*	-8.99*	i	i	64.0%*	i	33.5%*	115.3*	i
Cc1ccc(NC(=O)c2cc(S(=O)(=O)N3CCCC3)c[nH]2)c(C)c1	0.78	i	i	i	i	.	.	.	.	.
CCOC(=O)c1nn(-c2cccc(OC)c2)c(-c2ccccc2)c1C(=O)c1ccccc1	1.54	-9.26*	-10.1*	i	i	50.5%*	i	i	113.0*	0.138*
Cc1cc(C)c(S(=O)(=O)N2CCC(C(=O)NCc3ccc(Cl)cc3Cl)CC2)c(C)c1	0.38	i	i	i	i	i	i	i	.	.
COc1ccc(NC(=O)CCCNC(=O)Cn2cnc3sc4c(c3c2=O)CCCC4)c(OC)c1	-0.31	i	i	i	i	.	.	.	.	.
COCCSc1nnc(NC(=O)Cc2ccc(OC)c(OC)c2)s1	3.49	i	i	i	i	.	.	.	.	.
